Assay results as given in PubChem BioAssay (NCATS).
Inconclusive results are not listed. Where a call stands in place of a potency, no number is given. Calls of active or inactive are those of the source. The call rests on the fitted dose curve; in most records, active means well fitted inhibition curve with a large enough effect; inconclusive means small, poorly fitted or top-dose-only effect; inactive means no such curve, though single readings can be large or run the other way.

biological target: Retinaldehyde dehydrogenase 3 (Homo sapiens) (UniProt P47895); experiment: qHTS for Inhibitors of the Aldehyde Dehydrogenase Family (ALDH1A3) Primary screen (AID 2061315); settings: ALDH inhibition qHTS; series mostly up to 56 µM

Row | Structure (SMILES) | Potency
1 | COC1C=CC23c4cc5c(cc4COC2(O)CN(C)C3C1)OCO5 (stereo unspecified) | inactive
2 | CC(=O)O[C@@H]1[C@H]2CC[C@H]3[C@@](C)(O)[C@@H]4C[C@H](O)C(C)(C)[C@@]4(O)[C@H](O)C[C@@]13C[C@@]2(C)O | inactive
3 | C=C(C)C(=O)O[C@H]1[C@@H]2[C@H](C)C(=O)O[C@@H]2C[C@@H](C)[C@@H]2C=CC(=O)[C@]21C | inactive
4 | COc1cc(C(=O)O[C@H]2[C@@H]3C=CO[C@@H](O[C@@H]4O[C@H](CO)[C@@H](O)[C@H](O)[C@H]4O)[C@@H]3[C@@]3(CO)O[C@@H]23)ccc1O | inactive
5 | CC1C/C=C/C(O)C(O)CC/C=C/c2cc(O)cc(O)c2C(=O)O1 (stereo unspecified) | inactive
6 | CC(=O)O[C@@H]1[C@@H](O)[C@H]2O[C@@H]3C=C(C)[C@@H](O)C[C@]3(CO)[C@]1(C)[C@]21CO1 | inactive
7 | CC(=O)C1CCC2C3CCC4C[C@@H](O)CCC4(C)C3CCC12C (stereo partly specified) | inactive
8 | CN1CCN(c2nc3ccccc3nc2Cl)CC1 | inactive
9 | C[C@@H]1O[C@@H](O[C@H]2CC[C@@]3(C)C(CC[C@@H]4C3CC[C@]3(C)[C@@H](C5=CC(=O)OC5)CC[C@]43O)C2)[C@H](O)[C@H](O)[C@H]1O (stereo partly specified) | inactive
10 | CCC1CC2CN3CCc4c([nH]c5ccccc45)C(C(=O)OC)(C2)C13 (stereo unspecified) | inactive
11 | C[C@H]1O[C@@H](O[C@H]2[C@@H](O)C[C@H](O[C@H]3[C@@H](O)C[C@H](O[C@H]4CC[C@@]5(C)[C@H](CC[C@@H]6[C@@H]5CC[C@]5(C)[C@@H](C7=CC(=O)OC7)CC[C@]65O)C4)O[C@@H]3C)O[C@@H]2C)C[C@H](O)[C@@H]1O | inactive
